High-throughput results from PubChem.
CYP2C9 inhib – blockers of cytochrome P450 2C9 activity – biochemical, luminescence, ADME assay, primary screen; CYP2C9 Supersomes, luciferin-H conversion; inhibition, % at 5 µM; P11712; actives 20% (n = 96,000);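 active = blocking of liver enzyme CYP2C9 beyond about 50% at 5 µM, limit read from the data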
CYP2C9 act – human CYP2C9 activators, primary screen, biochemical, luminescence. activation factor at 5 µM. actives 1.4% (n = 96,000). AID 1024, 2008. recombinant CYP2C9, luciferin-H conversion; active compounds read high; factor 1 = untreated enzyme, 0 = blocked. Cytochrome P450 2C9 (Homo sapiens), P11712;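 active = activation factor of 2 or more for CYP2C9 at a 5 µM dose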;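 also: 0 = sulfaphenazole-blocked wells and 1 = vehicle-only wells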
CYP2C19 inh – blockers of cytochrome P450 2C19 activity – biochemical, luminescence, ADME assay, primary screen; P33261; AID 778, 2007; inhibition, % at 5 µM; actives 21% (n = 96,000); CYP2C19 Supersomes, luciferin-H EGE luminescence, 30 min;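 active = CYP2C19 inhibition above a set limit at 5 µM in the primary screen, cut at about 50% in these data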;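 also: plate controls were negative control wells for no effect and 2.5 mM tranylcypromine positive control for full effect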
CYP2C19 activ – human CYP2C19 activators, primary screen, biochemical, luminescence; Cytochrome P450 2C19 (Homo sapiens), P33261; recombinant CYP2C19, luciferin-H EGE luminescence; active compounds read high; 0 = fully inhibited enzyme, 1 = untreated enzyme; activation factor at 5 µM; 96,000 tested, under 10 active;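 active = activation factor of at least 2 at 5 µM in the primary screen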;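 also: 0 = wells with 2.5 mM tranylcypromine and 1 = vehicle-only wells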
Numbers without * were called inactive. An excerpt weighted towards active compounds, which were near 31% of everything screened.

SMILES	CYP2C9 inhib	CYP2C9 act	CYP2C19 inh	CYP2C19 activ
CCCCn1nnnc1SCC(=O)Nc1cccc(C)n1	20	0.8	65*	0.3
COCCOC(=O)c1c(C)oc2ccc(NS(=O)(=O)c3ccc(C(=O)O)cc3)cc12	13	0.9	0	1
CC1CCN(S(=O)(=O)c2ccc(NC(=O)c3cccs3)cc2)CC1	96*	0	84*	0.2
COc1ccc(Cl)cc1N(CC(=O)N1CCC(C)CC1)S(C)(=O)=O	-5	1	13	0.9
O=C(O)CSCCC(=O)Nc1ccc(F)cc1	1	1	-2	1
Cc1ccc(S(=O)(=O)N2CC3CCC2C3)cc1 (stereo unspecified)	-36	1.4	65*	0.4
CC(C)(C)NC(=O)c1ccccc1-c1nc(-c2ccccc2Cl)no1	100*	0	85*	0.2
CCc1cc(C(=O)COc2ccccc2F)c(O)cc1O	60*	0.4	96*	0
CCN(CCCNC(=O)CN(C)S(=O)(=O)c1cccc2nsnc12)c1cccc(C)c1	74*	0.3	27	0.7
CC(=O)c1cccc(NC(=O)CN(C2CCCCC2)S(C)(=O)=O)c1	15	0.8	40	0.6
CCn1cc(C(=O)NCc2ccccc2)c(=O)c2cc(F)c(N3CCN(C(=O)c4ccco4)CC3)cc21	64*	0.4	53*	0.5
CCOC(=O)NNC1CC(=O)N(c2ccc(OC)cc2)C1=O (stereo unspecified)	6	0.9	-3	1
O=C(CCCSc1nc2ccccc2s1)Nc1nccs1	88*	0.1	79*	0.2
CCOC(=O)c1oc2cccc(OCC(O)CNC(C)C)c2c1C (stereo unspecified)	37	0.6	70*	0.3
Cn1c(=O)cc(N2CCc3ccccc32)[nH]c1=O	4	1	-2	1
Cc1ccc2c(c1)nnn2C1CCN(S(=O)(=O)c2ccc(C(=O)N3C(C)CCCC3C)cc2)CC1 (stereo unspecified)	50	0.5	77*	0.2
COC(=O)c1ccc2c(=O)n(Cc3ccco3)c(SCC(=O)Nc3ccc(C)c(Cl)c3)nc2c1	77*	0.2	12	0.9
Cc1ccc(-c2cc(C(=O)NCc3ccccn3)no2)cc1	47	0.5	46	0.5
Cc1cc(NC(=O)CSc2nc3c(c(=O)n2CCc2ccccc2)SC(C)C3)no1 (stereo unspecified)	5	0.9	-15	1.1
O=C(Nc1nc(-c2ccc(S(=O)(=O)N3CCCCCC3)cc2)cs1)c1cccs1	53*	0.5	10	0.9
Cc1cc(C)nc(SCc2nc3ncccn3c2Br)n1	-18	1.2	-1	1
O=C(Nc1ccccc1Cl)c1ccccc1Oc1ccc(C(F)(F)F)cc1[N+](=O)[O-]	88*	0.1	73*	0.3
O=C1C2CC=C(Cl)CC2C(=O)N1CCN1CCOCC1 (stereo unspecified)	-2	1	2	1
COC(=O)Cn1nc(-c2ccccc2)c2ccccc2c1=O	-18	1.2	34	0.7
CCCCOc1ccc(CNn2c(C)nc3ccccc3c2=O)cc1	67*	0.3	91*	0.1
SMILES	CYP2C9 inhib	CYP2C9 act	CYP2C19 inh	CYP2C19 activ
O=C1CC(NCc2cccs2)C(=O)N1c1ccc(Cl)cc1 (stereo unspecified)	-3	1	42	0.6
COCC(C)n1c(C)cc(C(=O)COC(=O)c2ccc(N3CCCC3=O)cc2)c1C (stereo unspecified)	2	1	13	0.9
O=C(CCN1C(=O)C2C3C=CC(C3)C2C1=O)Nc1ccc2ncccc2c1 (stereo unspecified)	12	0.9	12	0.9
COc1ccc2c(c1)CCc1c(C(=O)Nc3ccc(OC)c(OC)c3)noc1-2	-7	1.1	22	0.8
CCOC(=O)c1ccc(NC(=O)C2CCCO2)cc1 (stereo unspecified)	22	0.8	12	0.9
O=C(CSc1nnc2ccccn12)c1ccc2c(c1)OCCO2	6	0.9	82*	0.2
O=C(NCC1CCCO1)c1c(O)c2c([nH]c1=O)CCCC2 (stereo unspecified)	14	0.9	12	0.9
CC(=O)NC(=O)COC(=O)/C=C/c1c(C)nn(Cc2c(Cl)cccc2Cl)c1Cl	41	0.6	18	0.8
CC(C(=O)NCc1ccc2c(c1)OCO2)N1c2cccc3cccc(c23)S1(=O)=O (stereo unspecified)	-166	2.7*	82*	0.2
COc1ccccc1C1C=C(c2ccc(C)cc2)Nc2nnnn21 (stereo unspecified)	71*	0.3	85*	0.1
Clc1cccc(Nc2c3c(nc4ncnn24)CCC3)c1	15	0.9	60*	0.4
Cc1cc2nc(SCCOC(=O)Nc3ccc(Cl)cc3)nc(C)c2cc1C	0	1	16	0.8
